According to PubChem BioAssay (Tox21):
Records with an inconclusive call do not appear. Entries that show only a call come without a potency. Calls of active or inactive are those of the source. Calls follow the shape of the dose curve; as a rule, active = well fitted cell-killing curve with a large enough effect in the repeat runs; inconclusive = weak or mixed curves, or effect the other way; inactive = no such curve, though single readings can be large or run the other way.

Assay: qHTS assay to identify small molecule antagonists of the glucocorticoid receptor (GR) signaling pathway - cell viability counter screen (AID 720693); also: nearly all actives have a fitted effect of over 55% in size
Settings: GR-bla HeLa viability, CellTiter-Glo luminescence, 18 h, with 5 nM dexamethasone present; series mostly up to 58.5 µM
Potency is read from the fitted curve at half-maximal effect.

Row | SMILES | Potency
1 | CNc1ccc(O)cc1 | 54.8 µM (active)
2 | CCCCCCCCCCCC[N+](C)(C)CCCCCCCCCCCC | 24.5 µM (active)
3 | CC(=O)S[C@@H]1CC2=CC(=O)CC[C@]2(C)[C@H]2CC[C@@]3(C)[C@@H](CC[C@@]34CCC(=O)O4)[C@H]12 | 49 µM (active)
4 | O=C(OC[C@H]1O[C@@H](OC(=O)c2cc(O)c(O)c(OC(=O)c3cc(O)c(O)c(O)c3)c2)[C@H](OC(=O)c2cc(O)c(O)c(OC(=O)c3cc(O)c(O)c(O)c3)c2)[C@@H](OC(=O)c2cc(O)c(O)c(OC(=O)c3cc(O)c(O)c(O)c3)c2)[C@@H]1OC(=O)c1cc(O)c(O)c(OC(=O)c2cc(O)c(O)c(O)c2)c1)c1cc(O)c(O)c(OC(=O)c2cc(O)c(O)c(O)c2)c1 | 16.9 µM (active)
5 | CO[Si](CCCNc1ccccc1)(OC)OC | inactive
6 | S=c1[nH]c2ccccc2s1 | inactive
7 | Cc1cccc(S(=O)(=O)O)c1C | inactive
8 | O=[N+]([O-])c1cc([N+](=O)[O-])c2ccc(S(=O)(=O)O)cc2c1O | inactive
9 | CCOC(=O)O[C@H](C)OC(=O)c1ccc2c(c1)cc(C(=O)NC1CCN(C(C)C)CC1)n2Cc1cc(-c2ccc(Cl)s2)on1 | 20.4 µM (active)
10 | CCCCCCCCCCCCCCCC[N+](C)(C)CCN(Cc1ccc(OC)cc1)c1ncccn1 | inactive
11 | O=C(Oc1cccc2cccnc12)c1ccccc1 | inactive
12 | OCCN(CCO)c1nc(N2CCCCC2)c2nc(N(CCO)CCO)nc(N3CCCCC3)c2n1 | inactive
13 | CSc1cnc(C)cn1 | inactive
14 | CCC(N)(CO)CO | inactive
15 | CCCC1O[C@@H]2C[C@H]3[C@@H]4CCC5=CC(=O)C=C[C@]5(C)[C@H]4[C@@H](O)C[C@]3(C)[C@]2(C(=O)CO)O1 (some centres undefined) | inactive
16 | Clc1ccccc1C(c1ccccc1)(c1ccccc1)n1ccnc1 | inactive
17 | CC(C)(C)C(=O)OCOC(=O)C1N2C(=O)CC2S(=O)(=O)C1(C)C (centres undefined) | inactive
18 | C1CCCC1 | inactive
19 | Cc1c(C)c2c(c(C)c1OC(=O)CCC(=O)O)CC[C@@](C)(CCC[C@H](C)CCC[C@H](C)CCCC(C)C)O2 | 26.8 µM (active)
20 | O=[N+]([O-])c1cc(Cl)c(Cl)c(Cl)c1Cl | inactive

Row | SMILES | Potency
21 | CC(NN)c1ccccc1 (centres undefined) | inactive
22 | CCCCCCCCNC(C)C(O)c1ccc(SC(C)C)cc1 (centres undefined) | 10.7 µM (active)
23 | Oc1cccc2cc3cccc(O)c3c(O)c12 | inactive
24 | COc1ccc(C(=O)/C(Br)=C\C(=O)O)cc1 | inactive
25 | CC(C)c1ccc2c(c1)CC[C@H]1[C@](C)(CN)CCC[C@]21C | 38.9 µM (active)
26 | C[C@H](CCC(=O)O)[C@H]1CC[C@H]2[C@@H]3CC[C@@H]4C[C@H](O)CC[C@]4(C)[C@H]3CC[C@]12C | inactive
27 | On1ccccc1=S | inactive
28 | Cc1cc(C2CCCCC2)n(O)c(=O)c1 | inactive
29 | COc1cc(/C=C/C(=O)O[C@H]2CC[C@]34C[C@]35CC[C@]3(C)[C@@H]([C@H](C)CCC=C(C)C)CC[C@@]3(C)[C@@H]5CC[C@H]4C2(C)C)ccc1O | inactive
30 | Cc1ccc(-n2nc(C(C)(C)C)cc2NC(=O)Nc2ccc(OCCN3CCOCC3)c3ccccc23)cc1 | inactive
31 | CCOC(=O)/C=C(C)/C=C/C=C(C)/C=C/c1c(C)cc(OC)c(C)c1C | inactive
32 | COc1cccc(N)c1 | inactive
33 | Cn1cc(C(=O)[C@@H]2CCc3nc[nH]c3C2)c2ccccc21 | inactive
34 | O=C(OCC(COC(=O)c1ccccc1)(COC(=O)c1ccccc1)COC(=O)c1ccccc1)c1ccccc1 | inactive
35 | CN(C)c1ccc(SC#N)cc1 | inactive
36 | CC(=O)OCC(C)OC(C)=O (centres undefined) | inactive
37 | CCc1cc(SCc2sc(-c3ccc(C(F)(F)F)cc3)nc2CN2CCN(c3ccc(OC)cc3)CC2)ccc1OCC(=O)O | 49 µM (active)
38 | C=CC(=O)OCCn1c(=O)n(CCOC(=O)C=C)c(=O)n(CCOC(=O)C=C)c1=O | inactive
39 | CCCCCCCCCCCCCCCS(=O)(=O)Oc1ccccc1 | inactive
